High-throughput results: PubChem BioAssay, NMMLSC
RGS16-Gao = RGS16-Galphao interaction regulator (human); O15492+P09471; bead-based flow cytometry RGS16-Galphao binding, fluorescence; actives lie on both sides; binding response (% of control), % at 10 µM; 220,000 compounds, 0.38% hits;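 also: Galphao activated by GDP with aluminum fluoride before binding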
Target sequence (O15492 whole entry, looked up): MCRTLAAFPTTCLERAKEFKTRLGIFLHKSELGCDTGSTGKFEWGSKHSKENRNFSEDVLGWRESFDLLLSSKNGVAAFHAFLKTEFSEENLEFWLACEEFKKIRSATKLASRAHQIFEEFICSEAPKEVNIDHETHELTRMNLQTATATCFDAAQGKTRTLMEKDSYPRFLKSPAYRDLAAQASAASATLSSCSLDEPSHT
Target sequence (P09471 whole entry, looked up): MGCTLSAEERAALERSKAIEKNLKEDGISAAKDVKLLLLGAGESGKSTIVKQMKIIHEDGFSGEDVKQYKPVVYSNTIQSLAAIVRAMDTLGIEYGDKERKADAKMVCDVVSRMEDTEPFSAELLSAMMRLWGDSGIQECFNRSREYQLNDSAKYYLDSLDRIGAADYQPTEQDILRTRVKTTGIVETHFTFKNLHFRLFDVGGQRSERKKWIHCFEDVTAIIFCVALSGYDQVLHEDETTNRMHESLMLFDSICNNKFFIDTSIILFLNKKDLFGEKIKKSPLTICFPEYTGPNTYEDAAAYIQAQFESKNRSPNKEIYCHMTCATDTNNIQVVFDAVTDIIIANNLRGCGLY
Avidin bead fluor = avidin bead compound fluorescence profile. fluorescence (KMESF) at 10 µM. 220,000 compounds, 0.38% hits. Avidin beads, compound fluorescence 488/530 nm, flow cytometry; hits give high values; in the data active = fluorescence above about 47
RGS7-Gao = human RGS7-Galphao interaction regulation | P09471 | binding response (% of control), % at 10 µM | Multiplexed bead flow cytometry, RGS7-Galphao binding; actives lie on both sides | 220,000 compounds, 0.35% hits; in the data active = binding response below about 49% or above about 150%; inconclusive = no clear call, values can overlap the other calls; inactive = in between;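 also: fluorescent Galphao held in activated GDP-AlF4 state binding bead-coupled RGS7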
Target sequence (P09471 whole entry, looked up): as above
RGS4-Gao reg = modulates binding of RGS4 to human Galphao; P09471; Multiplexed bead flow cytometry; actives lie on both sides; binding response (% of control), % at 10 µM; 220,000 compounds, 0.33% hits; in the data active = binding response below about 49% or above about 150%; inactive = in between;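 also: fluorescent Galphao activated with aluminum fluoride binding bead-coupled RGS4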
GSH fluor = GSH bead compound fluorescence profile | GSH beads flow cytometry, compound fluorescence 488/530 nm; hits give high values | fluorescence (KMESF) at 10 µM | 190,000 compounds, 0.25% hits; in the data active = fluorescence above about 89;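 also: glutathione beads carrying GST-tagged Bcl family fusion proteins plus one bare bead set; values are compound well signal with DMSO vehicle wells as background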
RGS8-Gao reg = modulates binding of RGS8 to human Galphao | P09471 | multiplexed bead flow cytometry; actives lie on both sides | response (percent of control binding), % at 10 µM | 220,000 compounds, 0.34% hits | AID 1423; in the data active = response below about 60% or above about 140%; inactive = in between;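 also: Galphao activated as the GDP aluminium fluoride complex binding bead-coupled RGS8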
RGS-Gao = RGS4-Galphao interaction regulator (human); shares compounds with RGS16-Gao; multiplexed bead flow cytometry, RGS–Galpha-o binding; RGS4–Galpha-o binding response, % at 10 µM; 1,600 compounds, 99% hits; AID 1504;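 also: fluorescently labeled Galpha-o bound to GDP with aluminium fluoride binding biotinylated RGS beads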
Biotin-avidin = interferes with biotinylated probe binding to avidin beads | shares compounds with RGS16-Gao | streptavidin beads, fluorescein-biotin binding, flow cytometry | inhibition, % at 10 µM | 1,700 tested, under 10 active | AID 1783;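 active = inhibition above 50%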;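 also: median green fluorescence of gated singlet beads compared with DMSO control wells; 0% = DMSO wells and 100% = complete loss of bead fluorescence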
RGS8-Gao single = confirmation of regulators of human RGS8-Galphao interaction | shares compounds with RGS16-Gao | bead-based flow cytometry RGS8-Galphao binding, fluorescence; actives lie on both sides | binding response (% of control), % at 10 µM | 1,700 compounds, 3% hits | AID 1836; in the data active = binding response below about 72% or above about 130%; inactive = in between;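 also: Galphao activated as GDP AlF4 complex before binding bead RGS8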
RGS7-Gao confirm = RGS7-Galphao interaction regulation, single point confirmation; bead-based flow cytometry RGS7-Galphao binding; actives lie on both sides; response (percent of control binding), % at 10 µM; shares compounds with RGS16-Gao; 1,700 compounds, 7.8% hits; in the data active = response below about 75% or above about 130%; inactive = in between;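 also: fluorescent Galphao activated with GDP and aluminum fluoride binding bead-coupled RGS7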
RGS16-Gao conf = confirmation of regulators of human RGS16-Galphao interaction; shares compounds with RGS16-Gao; bead-based flow cytometry, RGS16-Galphao binding; actives lie on both sides; response (% of control binding), % at 10 µM; 1,700 compounds, 4% hits; AID 1838; in the data active = response below about 74% or above about 130%; inactive = in between;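 also: Galphao activated as the GDP aluminium fluoride complex binding bead-coupled RGS16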
RGS4-Gao single = RGS4-Galphao interaction regulation, single point confirmation | shares compounds with RGS16-Gao | RGS4-Galphao binding, multiplexed bead flow cytometry; actives lie on both sides | binding response (% of control), % at 10 µM | 1,700 compounds, 4% hits; in the data active = binding response below about 74% or above about 130%; inactive = in between
RGS19-Gao single = RGS19-Galphao interaction regulation, single point confirmation; 1,700 compounds, 5% hits; shares compounds with RGS16-Gao; AID 1841; response (percent of control binding), % at 10 µM; bead-based flow cytometry RGS19-Galphao binding; actives lie on both sides; in the data active = response below about 50% or above about 160%; inactive = in between;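 also: 100% = no compound control and 0% = blank background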
Numbers without * were called inactive; u = inconclusive; x = no result shown; [ ] = remark or other dose. Shown are actives, neighbours in structure and some others; about 1.2% of the full set was active somewhere. Unless noted, no rule for the calls is given here.

SMILES	RGS16-Gao	Avidin bead fluor	RGS7-Gao	RGS4-Gao reg	GSH fluor	RGS8-Gao reg	Biotin-avidin	RGS8-Gao single	RGS7-Gao confirm	RGS16-Gao conf	RGS4-Gao single	RGS19-Gao single	others
Cc1nc2ccc(NC(=O)N(C(C)C)C(C)C)cc2s1	124.1	82*	169.1*[activator]	98.0	12	108.2	1.3	102.5	102.1	101.1	99.1	104.4	RGS-Gao=98.0*
Cc1nccnc1Sc1ccccc1	99.7	6	u	101.9	x	101.2	x	x	x	x	x	x
C=CCn1c(C(CCCC)CC(C)O)n[nH]c1=S (stereo unspecified)	-9.0*	5	85.0	84.3	9	67.4	0.1	91.5	88.5	87.2	89.7	55.4	RGS-Gao=84.3*
N/C(=N\OC(=O)COc1ccc2ccccc2c1Br)c1ccncc1	105.0	10	u	98.9	13	103.1	x	x	x	x	x	x
Cc1ccc(OCCn2nc3ccccc3n2)c(C)c1	107.1	154*	191.5*[activator]	121.3	8	96.4	0.4	100.9	105.1	105.7	106.1	88.3	RGS-Gao=121.3*
O=C(Nc1ccccc1O)/C(=C\c1ccccc1)NC(=O)c1ccccc1	103.9	20	102.0	100.1	11	99.6	x	x	x	x	x	x
O=C(c1cnccn1)N(Cc1ccco1)C1(C(=O)NC2CCCC2)CCCCC1	104.6	13	102.5	100.3	49	100.0	x	x	x	x	x	x
COc1ccc(Cn2c(CCC(=O)Nc3ccc(C)cc3)nc3cccnc32)cc1	154.0	53*	110.9	156.0*[activator]	36	101.3	0.2	102.3	99.1	95.2	97.1	68.5
CCCc1nc2c(o1)CC(CC(C)SCC)CC2=O (stereo unspecified)	-7.1*	-4	-1.3*	-7.5*	44	7.4*	1.4	98.8	99.4	97.1	97.3	106.5
O=C(c1ccccc1)c1c2c(cc3sc4ccccc4[n+]13)-c1cccc3cccc-2c13	92.6	5	198.6*[activator]	141.1	2	115.5	-0.4	103.6	115.7	105.5	123.4	96.0	RGS-Gao=141.1*
O=C(COc1ccc2ccccc2c1)NCCNC(=O)COc1ccc2ccccc2c1	89.3	7	99.1	88.7	37	94.7	x	x	x	x	x	x
COc1ccc(NC(=O)NCCCN2CCN(c3ccccc3F)CC2)cc1	8.9*	0	u	11.7*	x	22.0*	1.5	111.8	113.7	111.5	113.4	103.5
Cn1c(C(=O)NCc2ccccc2)cc2oc3ccccc3c21	x	12	115.5	109.7	27	114.5	1.7	99.7	96.9	98.7	100.5	98.9
O=C(COC(=O)c1sc2ccccc2c1Cl)NCC1CCCCC1	104.6	11	103.7	99.9	11	99.3	x	x	x	x	x	x
CCC(C)NC(=O)C1c2cc(OC)c(OC)cc2C(=O)N(C)C1c1ccc(OC)cc1 (stereo unspecified)	96.4	34	98.7	99.0	19	99.6	x	x	x	x	x	x
Cc1cc(C)n(C(=O)/C=C/c2cccs2)n1	95.8	9	u	95.8	x	97.0	x	x	x	x	x	x
NNc1nc2ccc(Cl)cc2s1	99.0	15	100.4	102.3	17	101.8	x	x	x	x	x	x
O=C(O)C1CCCCC1C(=O)Nc1ccc(Cl)cc1Cl (stereo unspecified)	89.9	12	91.0	89.8	14	97.6	x	x	x	x	x	x
Cc1cc(/C=N/Nc2nc(N3CCOCC3)nc(N3CCOCC3)n2)c(C)n1-c1ccccc1	28.1	58*	50.8	26.5*	21	7.9*	0.0	100.4	101.2	100.7	100.9	112.9
Cc1ccc(NC(=O)c2ccccc2Br)cc1S(=O)(=O)N(C)C	99.2	11	100.4	102.1	13	98.5	x	x	x	x	x	x
COc1ccc(CNC(=O)CCSCc2cccc(Cl)c2)cc1	187.5	92*	177.4*[activator]	156.6*[activator]	16	106.3	-3.1	98.3	94.2	97.7	96.7	97.1
C=CCNC(=O)C1CC1(c1ccccc1)c1ccccc1 (stereo unspecified)	112.7	6	99.4	103.1	11	104.6	x	x	x	x	x	x
O=C(Nc1cccc(-c2nnc(-c3ccco3)o2)c1)C(c1ccccc1)c1ccccc1	100.3	8	99.7	99.5	28	101.0	x	x	x	x	x	x
CN1CCN(CCCNC(=O)c2ccc3c(c2)N(Cc2ccccc2)CCS3)CC1	140.4	3	134.2	142.1	25	145.2*[activator]	-0.3	101.8	105.2	102.3	102.4	105.3	RGS-Gao=142.1*
CC1(C)CC(=O)C(C=NCC(N)=O)=C(O)C1	151.1	12	148.9	146.7	32	145.9*[activator]	x	x	x	x	x	x	RGS-Gao=146.7*
SMILES	RGS16-Gao	Avidin bead fluor	RGS7-Gao	RGS4-Gao reg	GSH fluor	RGS8-Gao reg	Biotin-avidin	RGS8-Gao single	RGS7-Gao confirm	RGS16-Gao conf	RGS4-Gao single	RGS19-Gao single	others
O=C(c1cnsn1)N1CCN(c2ccccc2)CC1	102.4	163*	247.6*[activator]	118.5	23	81.5	-0.4	102.3	100.2	99.1	99.0	94.2	RGS-Gao=118.5*
O=C(Cc1n[nH]c(=O)c2ccccc12)OCC(=O)c1ccc2c(c1)OCCO2	114.0	12	104.9	101.6	14	104.4	x	x	x	x	x	x
Cc1c(-c2n[nH]c(=S)n2-c2ccc(Br)cc2)nnn1-c1ccc(Cl)cc1	103.3	x	x	109.9	14	102.5	-1.9	85.6	98.2	86.2	89.5	66.9
COC(=O)c1ccc(CNC(=O)COC(=O)CC23CC4CC(CC(Br)(C4)C2)C3)cc1	77.6	3	103.5	101.2	6	91.4	x	x	x	x	x	x
O=c1c2ccccc2sn1-c1ccccc1	-5.3*	6	91.2	78.5	15	17.8*	-2.3	24.6*	85.4	0.1*	78.2	-0.4*	RGS-Gao=78.5*
Cc1ccc(-n2c(CCc3nc4ccccc4[nH]3)n[nH]c2=S)cc1	108.7	10	102.7	103.4	12	101.4	x	x	x	x	x	x
CCCn1c(SCC(=O)N2CCCC2)nc2c1c(=O)n(C)c(=O)n2C	107.2	77*	187.5*[activator]	156.5*[activator]	9	93.3	-0.6	100.0	95.5	96.6	96.8	96.7
